The values that follow come from article PMC5700166.

For test [1], the target named is T1, GST-Nv-NF-kB (Ser allele) (Nematostella vectensis, UniProt A7UNT2 2-411).
T1 sequence: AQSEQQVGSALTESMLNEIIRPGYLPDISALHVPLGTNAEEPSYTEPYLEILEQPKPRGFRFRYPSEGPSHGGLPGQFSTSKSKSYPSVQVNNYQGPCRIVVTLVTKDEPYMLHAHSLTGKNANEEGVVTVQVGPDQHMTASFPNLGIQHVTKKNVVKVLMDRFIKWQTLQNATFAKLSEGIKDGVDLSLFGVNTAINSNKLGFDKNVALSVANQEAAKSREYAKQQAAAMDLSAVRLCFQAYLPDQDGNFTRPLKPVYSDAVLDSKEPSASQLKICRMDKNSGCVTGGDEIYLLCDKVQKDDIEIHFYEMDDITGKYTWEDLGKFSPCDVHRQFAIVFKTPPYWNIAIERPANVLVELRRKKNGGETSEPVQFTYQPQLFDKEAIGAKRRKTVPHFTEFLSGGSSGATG
The test can be described thus: protein-binding microarray (PBM); PBM: ~300 nM protein, 6 mM HEPES pH 7.8, 80 mM KCl, 0.5 mM EDTA, 0.5 mM EGTA, 6% glycerol, 35 ng/ul poly-dIdC, 1% milk, 1 h, room temperature; Ap Aiptasia and Nv Nematostella (sea anemones) / Co Capsaspora / Aq Amphimedon (sponge) / Dm Drosophila / Hu human; RHD is the Rel homology domain; high values mean tight binding. The settings on record: dsDNA, one strand shown.

The next test has as its target GST-Hu-p50 (Homo sapiens, UniProt P19838 7-356). Described as above. Particulars: dsDNA, one strand shown.

Chain of GST-Hu-p50 (P19838 7-356): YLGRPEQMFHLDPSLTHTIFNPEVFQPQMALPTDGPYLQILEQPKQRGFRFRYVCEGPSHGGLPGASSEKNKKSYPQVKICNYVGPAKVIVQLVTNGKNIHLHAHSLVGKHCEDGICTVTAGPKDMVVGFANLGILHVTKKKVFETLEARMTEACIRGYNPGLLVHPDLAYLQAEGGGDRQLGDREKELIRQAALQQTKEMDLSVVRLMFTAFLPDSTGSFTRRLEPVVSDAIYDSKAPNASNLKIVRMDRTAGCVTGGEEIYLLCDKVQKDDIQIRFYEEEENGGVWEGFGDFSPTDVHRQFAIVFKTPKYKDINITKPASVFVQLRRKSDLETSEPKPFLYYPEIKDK

On to “CCGATTAACATCAGGAATCTACCTGATGTTAATCGGGTCTTGATTCGCTTGACGCTGCTG”, for which the binding signal in test [1] is 1.79 z-score; with GST-Hu-p50, 2.27 z-score.

Turning to “CCGATTAACATCAGGAGACTCCCTGATGTTAATCGGGTCTTGATTCGCTTGACGCTGCTG”, the binding signal in test [1] worked out at 1.61 z-score; with GST-Hu-p50 it was 1.93 z-score.

On to “CCGATTAACATCAATATTTCCCATGATGTTAATCGGGTCTTGATTCGCTTGACGCTGCTG”, for which the binding signal stood at 3.55 z-score in test [1] and 3.27 z-score with GST-Hu-p50.

For the sequence “CCGATTAACATCAGAAATTACCATGATGTTAATCGGGTCTTGATTCGCTTGACGCTGCTG”, the binding signal is 3.08 z-score in test [1] and 2.24 z-score in the test with GST-Hu-p50.

For “CCGATTAACATCAATTTACCCACTGATGTTAATCGGGTCTTGATTCGCTTGACGCTGCTG”, the binding signal in test [1] worked out at 2.27 z-score; with GST-Hu-p50 it was 2.06 z-score.

For “CCGATTAACATCAATGGGAATTCTGATGTTAATCGGGTCTTGATTCGCTTGACGCTGCTG”, the binding signal in test [1] came to 4.57 z-score; with GST-Hu-p50, 3.4 z-score.

Regarding “CCGATTAACATCACCCATCCCCCTGATGTTAATCGGGTCTTGATTCGCTTGACGCTGCTG”, the binding signal in test [1] was determined as 4.96 z-score; with GST-Hu-p50, 4.2 z-score.

“CCGATTAACATCACATATTTCCCTGATGTTAATCGGGTCTTGATTCGCTTGACGCTGCTG”: the values for the binding signal (in test [1]; with GST-Hu-p50) were 5.42 z-score and 3.71 z-score, respectively.

Take “CCGATTAACATCAATTCCCAAGGTGATGTTAATCGGGTCTTGATTCGCTTGACGCTGCTG”: the binding signal in test [1] turned out to be 2.02 z-score; in the test with GST-Hu-p50 it was 2.13 z-score.

With “CCGATTAACATCAGGGAACTACCTGATGTTAATCGGGTCTTGATTCGCTTGACGCTGCTG”, the binding signal in test [1] was determined as 4.46 z-score; with GST-Hu-p50, 3.92 z-score.

As for “CCGATTAACATCACAGGGAAAAATGATGTTAATCGGGTCTTGATTCGCTTGACGCTGCTG”, the binding signal worked out at 5.18 z-score in test [1] and 3.13 z-score with GST-Hu-p50.

“CCGATTAACATCATAGTCCCATGTGATGTTAATCGGGTCTTGATTCGCTTGACGCTGCTG”: the binding signal in test [1] was 1.82 z-score; with GST-Hu-p50 it was 1.34 z-score.

For the sequence “CCGATTAACATCAGGGGTAAAACTGATGTTAATCGGGTCTTGATTCGCTTGACGCTGCTG”, the binding signal in test [1] came to 3.62 z-score; in the test with GST-Hu-p50 it was 3.28 z-score.

With “CCGATTAACATCACCAGTTTCCCTGATGTTAATCGGGTCTTGATTCGCTTGACGCTGCTG”, the binding signal in test [1] stood at 4.89 z-score; in the test with GST-Hu-p50 it was 2.39 z-score.

For the sequence “CCGATTAACATCACACCCCCCCCTGATGTTAATCGGGTCTTGATTCGCTTGACGCTGCTG”, the binding signal in test [1] was 3.66 z-score; in the test with GST-Hu-p50, 3.76 z-score.

For “CCGATTAACATCAGGAAGTTCCCTGATGTTAATCGGGTCTTGATTCGCTTGACGCTGCTG”, the binding signal in test [1] amounted to 2.53 z-score; in the test with GST-Hu-p50 it was 3.79 z-score.

As to “CCGATTAACATCAGGTATTTTTATGATGTTAATCGGGTCTTGATTCGCTTGACGCTGCTG”, the figures for the binding signal (in test [1]; with GST-Hu-p50) were 3.43 z-score and 3.11 z-score, respectively.

As for “CCGATTAACATCAAGTAAATCCCTGATGTTAATCGGGTCTTGATTCGCTTGACGCTGCTG”, the results for the binding signal (in test [1]; with GST-Hu-p50) were 1.71 z-score and 2.28 z-score, respectively.

For the sequence “CCGATTAACATCATTAGGGTATTTGATGTTAATCGGGTCTTGATTCGCTTGACGCTGCTG”, the binding signal in test [1] came to 4.26 z-score; in the test with GST-Hu-p50, 4.5 z-score.

On to “CCGATTAACATCAGAAATGGGAATGATGTTAATCGGGTCTTGATTCGCTTGACGCTGCTG”, for which the figures for the binding signal (in test [1]; in the test with GST-Hu-p50) were 1.7 z-score and 1.72 z-score, respectively.

“CCGATTAACATCACGGGTTTCCCTGATGTTAATCGGGTCTTGATTCGCTTGACGCTGCTG”: the binding signal in test [1] is 4.88 z-score; in the test with GST-Hu-p50, 3.17 z-score.

Consider “CCGATTAACATCAGGGGCGCCCCTGATGTTAATCGGGTCTTGATTCGCTTGACGCTGCTG”, for which the binding signal in test [1] was determined as 4.55 z-score; with GST-Hu-p50, 4.9 z-score.

On to “CCGATTAACATCAGGCGATTCCCTGATGTTAATCGGGTCTTGATTCGCTTGACGCTGCTG”, for which the binding signal in test [1] worked out at 2.44 z-score; in the test with GST-Hu-p50 it was 1.92 z-score.

Take “CCGATTAACATCATGGTGGGAAATGATGTTAATCGGGTCTTGATTCGCTTGACGCTGCTG”: the binding signal in test [1] is 2.25 z-score; with GST-Hu-p50 it was 2.18 z-score.

For “CCGATTAACATCAGGGGGCAAGATGATGTTAATCGGGTCTTGATTCGCTTGACGCTGCTG”, the binding signal in test [1] stood at 1.92 z-score; with GST-Hu-p50, 2.2 z-score.

In the case of “CCGATTAACATCACCCAGTTCCCTGATGTTAATCGGGTCTTGATTCGCTTGACGCTGCTG”, the binding signal worked out at 1.2 z-score in test [1] and 1.24 z-score with GST-Hu-p50.

For the sequence “CCGATTAACATCAGGGAAAGAACTGATGTTAATCGGGTCTTGATTCGCTTGACGCTGCTG”, the binding signal was determined as 3.33 z-score in test [1] and 2.37 z-score with GST-Hu-p50.

For the sequence “CCGATTAACATCACGGCTTTCCCTGATGTTAATCGGGTCTTGATTCGCTTGACGCTGCTG”, the values for the binding signal (in test [1]; with GST-Hu-p50) were 3.48 z-score and 2.19 z-score, respectively.

With “CCGATTAACATCACGGAATACCCTGATGTTAATCGGGTCTTGATTCGCTTGACGCTGCTG”, the binding signal is 3.97 z-score in test [1] and 3.41 z-score with GST-Hu-p50.

Take “CCGATTAACATCAGGAATTACCATGATGTTAATCGGGTCTTGATTCGCTTGACGCTGCTG”: the binding signal was found to be 2.03 z-score in test [1] and 2.05 z-score with GST-Hu-p50.

With “CCGATTAACATCACGCAACCCCCTGATGTTAATCGGGTCTTGATTCGCTTGACGCTGCTG”, the binding signal in test [1] was determined as 4.87 z-score; with GST-Hu-p50, 5.03 z-score.

For the sequence “CCGATTAACATCAGGGTTTTTTATGATGTTAATCGGGTCTTGATTCGCTTGACGCTGCTG”, the values for the binding signal (in test [1]; in the test with GST-Hu-p50) were 4.61 z-score and 4.89 z-score, respectively.

On to “CCGATTAACATCAGGTACTTCCATGATGTTAATCGGGTCTTGATTCGCTTGACGCTGCTG”, for which the binding signal in test [1] amounted to 5.91 z-score; with GST-Hu-p50, 2.98 z-score.

On to “CCGATTAACATCAGGAACCCCCATGATGTTAATCGGGTCTTGATTCGCTTGACGCTGCTG”, for which the binding signal is 4.62 z-score in test [1] and 5.23 z-score with GST-Hu-p50.

“CCGATTAACATCAAGTTTTCCCATGATGTTAATCGGGTCTTGATTCGCTTGACGCTGCTG”: the values for the binding signal (in test [1]; with GST-Hu-p50) were 5.18 z-score and 3.3 z-score, respectively.

For “CCGATTAACATCACGGTTTTTCCTGATGTTAATCGGGTCTTGATTCGCTTGACGCTGCTG”, the figures for the binding signal (in test [1]; in the test with GST-Hu-p50) were 1.21 z-score and 1.62 z-score, respectively.

On to “CCGATTAACATCAAACACTCCCCTGATGTTAATCGGGTCTTGATTCGCTTGACGCTGCTG”, for which the figures for the binding signal (in test [1]; with GST-Hu-p50) were 4.23 z-score and 3.6 z-score, respectively.
